Assay outcomes deposited in PubChem by several laboratories.
Shown are actives, neighbours in structure and some others; about 4% of the full set was active somewhere.
Mtb bLac sens: beta-lactam sensitization of Mtb H37Rv; M. tuberculosis H37Rv growth with meropenem, percent inhibition; inhibition, % at 25 µM; 330,000 tested, 0.27% active;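 note: growth measured after seven days incubation then overnight dye step; 0% = bacteria only wells and 100% = bacteria with antibiotic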
FBA Mtb inh: inhibitors of M. tuberculosis fructose-bisphosphate aldolase | 360,000 tested, 2.3% active | inhibition, % at 1 µM | purified M. tuberculosis FBA, fluorescence read-out | P9WQA3; in the data active = inhibition above about 27%;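 note: 0% = vehicle and 100% = reference inhibitor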
UGM FP inh: Mtb UDP-galactopyranose mutase inhibition; P9WIQ1; purified UGM, fluorescence polarization probe displacement; inhibition, % at 10 µM; 320,000 tested, 0.06% active; AID 504406; in the data active = inhibition above about 10%, passing the limit was not always enough
Target sequence (P9WIQ1 whole entry, looked up): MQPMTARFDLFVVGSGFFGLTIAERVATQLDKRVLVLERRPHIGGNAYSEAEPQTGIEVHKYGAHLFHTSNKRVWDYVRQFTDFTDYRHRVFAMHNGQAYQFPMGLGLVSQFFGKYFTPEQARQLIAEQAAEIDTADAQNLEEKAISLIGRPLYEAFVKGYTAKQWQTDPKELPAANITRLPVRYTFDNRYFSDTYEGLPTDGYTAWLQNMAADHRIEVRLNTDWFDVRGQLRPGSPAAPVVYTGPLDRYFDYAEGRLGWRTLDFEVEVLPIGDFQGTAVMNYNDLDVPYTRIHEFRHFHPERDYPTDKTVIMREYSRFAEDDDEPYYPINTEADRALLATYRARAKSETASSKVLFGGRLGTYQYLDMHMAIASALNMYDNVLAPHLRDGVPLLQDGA
GDH-TPI inh: inhibits GDH-TPI coupling enzymes, artifact for Mtb FBA screen | GDH-TPI coupled enzyme counterscreen, NADH absorbance | inhibition, % at 4.8 µM | 360,000 tested, 1.2% active; in the data active = inhibition above about 30%;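 note: 0% = DMSO wells and 100% = wells lacking the enzyme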
Rv3671c protease: inhibits the M. tuberculosis serine protease Rv3671c; P9WHR9; inhibition, % at 5.96 µM; 320,000 tested, 0.048% active; in the data active = inhibition above about 38%;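 note: extracellular domain of Rv3671c used as enzyme; 0% = enzyme with DMSO and 100% = no enzyme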
RecA intein inh: blocks M. tuberculosis RecA intein splicing; inhibition, % (no concentration beside the values); 290,000 tested, 0.75% active; cell-free RecA intein splicing, fluorescence; P9WHJ3; AID 2221; in the data active = inhibition above about 30%;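 note: 0% = vehicle wells and 100% = reference inhibitor control wells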
GFP chromophore: counter-screen GFP chromophore formation inhibition; shares compounds with RecA intein inh; cell-free GFP chromophore formation, fluorescence; EC50, µM; 2,100 tested, 83% active; AID 434968
Starred values were filed as active, the others as inactive; . = no result given. Unless noted, the rule behind the calls is not given here.

SMILES	Mtb bLac sens	FBA Mtb inh	UGM FP inh	GDH-TPI inh	Rv3671c protease	RecA intein inh	GFP chromophore
Nc1c(-c2ccccc2)c(CSc2nc3ccccc3[nH]2)nn1-c1cccc(Cl)c1	94.0	-3.3	-2.2	6.8	-15.7	36.6*	11.4*
CCC(C)NC(=O)Cn1cnc2sc(C)c(S(=O)(=O)N3CCCCC3)c2c1=O (stereo unspecified)	1.8	1.7	-2.5	-1.6	-2.2	1.0	.
O=C1CCCC2=C1C(c1ccc3c(c1)OCO3)c1c([nH]n(-c3ccccc3)c1=O)N2 (stereo unspecified)	-11.5	-4.2	0.5	37.2*	-6.8	74.2*	13.6*
CN1CCc2nc(SCc3ccc(Cl)cc3)c(C#N)c(-c3cccs3)c2C1	.	.	0.0	.	1.8	60.2*	8.66*
Nc1c(N(Cc2ccccc2)C(=O)COc2ccc(F)cc2Cl)c(=O)[nH]c(=O)n1Cc1ccccc1	-0.8	5.8	1.8	4.9	0.5	.	.
O=[N+]([O-])c1ccccc1Oc1ccc(S(=O)(=O)N2CCOCC2)cc1	-0.8	3.5	-0.7	12.8	0.5	.	.
CC(C)c1ccc(S(=O)(=O)/N=C2\C=C(NS(=O)(=O)c3ccccc3)C(=O)c3ccccc32)cc1	14.1	-5.5	3.2	5.4	-83.1	44.5*	6.7*
CCOc1ccc(/C=C2\SC(=S)N(CCC(=O)Nc3ccccc3C(=O)O)C2=O)cc1	9.6	0.0	0.1	-16.4	-8.3	36.2*	>38
CCOC(=O)c1c(CSC(=N)N)n(-c2ccc(C)cc2)c2cc(Br)c(OC(C)=O)cc12	39.0	2.1	-1.0	0.0	-4.7	69.8*	7.92*
CC(C)(C)NC(=O)C(c1cccs1)N(CC1CCCO1)C(=O)c1ccc(-c2ccccc2)[nH]1 (stereo unspecified)	-10.1	-3.2	3.3	9.6	-5.7	33.4*	>38
Cc1[nH]nc2c1C(c1ccc(Cl)cc1)C(C#N)=C(N)O2 (stereo unspecified)	-1.3	-4.0	1.3	1.1	-7.0	75.5*	28.9*
C/C(CC(=O)Nc1cc(C)ccn1)=N\NC(=O)c1cccc(C)c1	2.8	7.3	0.7	2.2	2.9	70.1*	18.2*
COc1ccc(-c2ccc3c(c2)O/C(=C\c2ccsc2)C3=O)cn1	1.8	2.4	2.2	2.2	-12.8	.	.
CSc1nc(-c2ccccc2)nn1C(=O)c1ccc(Cl)cc1	32.6	3.7	0.2	3.8	-2.9	57.3*	>38
CCCCN(CC)CCCNC(=S)Nc1ccc2nc(N3CCN(C)CC3)cc(C)c2c1	-11.8	8.8	-5.8	25.0	1.4	0.9	.
Cc1oc2c(c1C(=O)N1CCC(C)CC1)C(=O)c1ccccc1C2=O	3.4	.	0.1	.	-25.6	78.7*	8.49*
COc1ccc(S(=O)(=O)N2CCOCC2)cc1NC(=O)c1cc2ccccc2o1	.	3.3	.	-1.8	.	.	.
Cc1cc2oc(=O)c(CC(=O)O)c(C)c2c2occ(C(C)(C)C)c12	9.5	15.3	1.1	18.4	-5.5	-2.9	.
CNc1cc(-c2cccc(N(C)C)c2)ncn1	.	0.6	.	4.9	.	.	.
COc1ccc(OC)c(CCNC(=O)c2ccc3c(c2)N(Cc2ccc(F)cc2)CCS3)c1	-9.9	21.7	-1.4	0.9	-0.5	1.9	.
COC(=O)c1cc([N+](=O)[O-])c(-n2ccnc2)c([N+](=O)[O-])c1	9.0	-5.4	0.2	3.4	5.6	71.2*	10.9*
Cc1[nH][nH]c(=O)c1C(c1cc(Br)ccc1O)c1c(C)[nH][nH]c1=O	0.7	1.2	1.1	0.7	-20.7	96.9*	0.525*
COC(=O)C1CC(O)C(O)C(O)C1 (stereo unspecified)	.	2.4	.	-2.0	.	.	.
COc1ccc(CC2=CC(=O)c3ccccc3C2=O)cc1	99.9	-1.7	-0.5	-0.4	-33.6	77.1*	8.48*
CC1(C)C=C2C(=NN(c3ccccc3)C(N)=C2C#N)CO1	-6.2	1.3	1.6	12.4	-37.6	90.4*	1.49*
CCOC(=O)C1CCN(C(=O)c2ccc(C)o2)CC1	1.6	-1.4	-0.3	-1.7	-1.5	.	.
Fc1ccc2cnc(CCO[C@H]3CCCCO3)cc2c1	-2.6	2.6	-3.1	6.5	-4.8	.	.
Cn1cnc2c(=O)sc3ccccc3c21	-6.5	-4.0	-1.6	1.5	0.8	1.1	.
Cc1ccc(C2C(C#N)=C(N)Oc3n[nH]c(C)c32)cc1 (stereo unspecified)	0.8	-0.1	-1.6	-5.7	-5.4	77.4*	18.8*
